In PubChem BioAssay:
Unmarked numbers belong to inactive results. For some assays here: Measured potencies and affinities stand elsewhere. Active and inactive are the calls of the source. Unless noted, how the calls were made is not given here.

Tests used:
[1] = antimalarial activity against Dd2 strain (AID 2302;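 active means growth inhibition above 50% at the single 2 µM test dose, taken to imply half-maximal potency below 2 µM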;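 further: 0% = DMSO untreated growth and 100% = chloroquine plus artemisinin killed control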); conditions: P. falciparum Dd2 in RBCs, LDH growth readout, 72 h; at 2 µM; active compounds read high
[2] = HepG2 cytotoxicity, primary screen, cytotoxicity control for P. falciparum antimalarial project, cell-based, ATP luminescence (AID 2303;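 active means inhibition above 50%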;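 further: 0% = DMSO wells and 100% = digitonin-killed cells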); conditions: HepG2 viability, 24-48 h, at 10 µM, active compounds read high
[3] = molecular target: L-lactate dehydrogenase (Plasmodium falciparum (isolate CDC / Honduras)) (UniProt Q27743); assay: PfLDH activity inhibition – cell lysate, 3D7 strain, counter-screen for P. falciparum growth inhibition project (AID 2304);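 further: 0% = vehicle and 100% = reference inhibitor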; conditions: P. falciparum 3D7 crude extract, LDH APAD/NBT absorbance; at 2 µM; active compounds read high
[4] = inhibition of 3D7 malaria parasite growth – strain 3D7 (AID 2306);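 further: 0% = DMSO wells and 100% = chloroquine plus artemisinin control wells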; conditions: P. falciparum 3D7 erythrocytic growth, LDH absorbance, 72 h; at 2 µM; active compounds read high
[5] = molecular target: Calcium-dependent protein kinase 1 (Plasmodium falciparum (isolate 3D7)) (UniProt P62344); assay: PfCDPK1 kinase inhibitors, biochemical, TCAMS library (AID 1159585; cut-off not given, nearly all actives have IC50 up to about 0.98 µM;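 further: inhibitors leave more ATP so luminescence rises with inhibition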); conditions: recombinant PfCDPK1, Kinase-Glo ATP depletion luminescence
[6] = molecular target: Plasmodium falciparum protein kinase 6 (PK6, PF3D7_1337100) (UniProt Q8IDW1); assay: PfPK6 kinase inhibitors, biochemical, TCAMS library (AID 1159586); conditions: recombinant PfPK6, Kinase-Glo ATP depletion luminescence
[7] = molecular target: Protein kinase 7 (PK7), Plasmodium falciparum 3D7 (PF3D7_0213400) (UniProt Q7YTF7); assay: inhibition of Plasmodium PK7 catalytic activity – biochemical, TCAMS antimalarial set, Kinase-Glo luminescence (AID 1159587); conditions: recombinant PfPK7, Kinase-Glo ATP depletion luminescence
[8] = molecular target: Calcium-dependent protein kinase 4 (Plasmodium falciparum (isolate 3D7)) (UniProt Q8IBS5); assay: PfCDPK4 kinase inhibitors, biochemical, TCAMS library (AID 1159588; cut-off not given, nearly all actives have IC50 up to about 0.91 µM); conditions: recombinant PfCDPK4, Kinase-Glo ATP depletion luminescence
Sequence of Calcium-dependent protein kinase 4 (Plasmodium falciparum (isolate 3D7)) (Q8IBS5 whole entry, looked up): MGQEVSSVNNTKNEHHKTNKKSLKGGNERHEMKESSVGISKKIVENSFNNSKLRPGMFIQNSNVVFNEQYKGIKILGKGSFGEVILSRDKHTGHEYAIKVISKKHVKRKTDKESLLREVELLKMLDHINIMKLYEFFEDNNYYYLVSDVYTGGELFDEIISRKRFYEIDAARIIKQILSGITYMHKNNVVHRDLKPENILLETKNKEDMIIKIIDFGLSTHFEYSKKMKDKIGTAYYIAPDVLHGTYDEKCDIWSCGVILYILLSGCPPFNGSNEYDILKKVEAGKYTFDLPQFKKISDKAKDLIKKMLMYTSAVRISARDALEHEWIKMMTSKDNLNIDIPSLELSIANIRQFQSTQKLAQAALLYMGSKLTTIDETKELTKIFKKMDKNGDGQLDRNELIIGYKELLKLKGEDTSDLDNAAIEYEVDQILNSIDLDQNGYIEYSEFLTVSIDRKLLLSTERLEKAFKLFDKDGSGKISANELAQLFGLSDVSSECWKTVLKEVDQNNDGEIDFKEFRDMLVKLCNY

Sequence of Calcium-dependent protein kinase 1 (Plasmodium falciparum (isolate 3D7)) (P62344 whole entry, looked up): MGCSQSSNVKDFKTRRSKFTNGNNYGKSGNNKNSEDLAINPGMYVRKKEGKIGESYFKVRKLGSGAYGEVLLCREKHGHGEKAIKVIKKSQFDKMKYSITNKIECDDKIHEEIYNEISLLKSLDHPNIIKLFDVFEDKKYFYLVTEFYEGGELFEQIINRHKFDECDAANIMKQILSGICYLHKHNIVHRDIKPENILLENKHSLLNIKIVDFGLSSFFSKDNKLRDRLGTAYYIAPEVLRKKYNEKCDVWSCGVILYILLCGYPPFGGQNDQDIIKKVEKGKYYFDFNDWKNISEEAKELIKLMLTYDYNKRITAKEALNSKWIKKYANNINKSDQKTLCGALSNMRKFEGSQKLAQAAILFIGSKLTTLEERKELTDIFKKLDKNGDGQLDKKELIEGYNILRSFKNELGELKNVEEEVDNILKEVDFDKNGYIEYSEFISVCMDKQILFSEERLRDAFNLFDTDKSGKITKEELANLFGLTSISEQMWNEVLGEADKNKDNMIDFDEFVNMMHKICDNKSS
Sequence of Protein kinase 7 (PK7), Plasmodium falciparum 3D7 (PF3D7_0213400) (Q7YTF7 1-343): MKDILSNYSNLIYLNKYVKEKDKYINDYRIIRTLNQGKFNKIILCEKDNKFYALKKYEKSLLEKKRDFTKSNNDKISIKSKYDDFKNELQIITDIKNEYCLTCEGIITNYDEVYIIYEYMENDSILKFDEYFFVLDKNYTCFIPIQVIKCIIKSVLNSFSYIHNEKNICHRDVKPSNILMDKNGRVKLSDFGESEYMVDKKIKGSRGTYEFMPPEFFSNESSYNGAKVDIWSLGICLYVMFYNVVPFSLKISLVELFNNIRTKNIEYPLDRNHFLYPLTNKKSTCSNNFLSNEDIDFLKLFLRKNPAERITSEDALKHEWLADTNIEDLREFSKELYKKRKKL
Sequence of Plasmodium falciparum protein kinase 6 (PK6, PF3D7_1337100) (Q8IDW1 1-305): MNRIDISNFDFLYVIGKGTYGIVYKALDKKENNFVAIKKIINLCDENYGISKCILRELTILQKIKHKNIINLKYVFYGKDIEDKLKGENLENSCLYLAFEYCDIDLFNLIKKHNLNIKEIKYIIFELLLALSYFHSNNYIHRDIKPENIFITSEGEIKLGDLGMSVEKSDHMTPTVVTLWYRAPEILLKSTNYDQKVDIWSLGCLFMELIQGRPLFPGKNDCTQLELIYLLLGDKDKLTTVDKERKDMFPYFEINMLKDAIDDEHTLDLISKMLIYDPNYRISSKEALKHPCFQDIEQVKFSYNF
Sequence of L-lactate dehydrogenase (Plasmodium falciparum (isolate CDC / Honduras)) (Q27743 whole entry, looked up): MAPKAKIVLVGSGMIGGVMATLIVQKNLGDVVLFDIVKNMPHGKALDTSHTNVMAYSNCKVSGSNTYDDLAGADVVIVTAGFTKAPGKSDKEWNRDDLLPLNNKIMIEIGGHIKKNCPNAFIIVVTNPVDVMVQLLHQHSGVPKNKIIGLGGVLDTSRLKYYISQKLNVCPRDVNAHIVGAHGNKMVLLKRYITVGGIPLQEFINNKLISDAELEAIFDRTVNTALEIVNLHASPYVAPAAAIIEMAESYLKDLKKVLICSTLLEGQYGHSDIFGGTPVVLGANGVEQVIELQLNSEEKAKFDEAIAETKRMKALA

| SMILES | growth inhibition [1] | inhibition [2] | inhibition [3] | growth inhibition [4] | outcome [5] | outcome [6] | outcome [7] | outcome [8] |
| --- | --- | --- | --- | --- | --- | --- | --- | --- |
| CC(C)CCN=C(N)Nc1ccc(OCCCCCOc2ccc(NC(N)=NCCC(C)C)cc2)cc1 | 67% (active) | 14% | 6% | 85% (active) | inactive | inactive | inactive | inactive |
| CCNc1cc(C(=O)N[C@@H](Cc2ccccc2)[C@H](O)CNC23CCC(CC2)CC3)cc(N2CCCCS2(=O)=O)c1 | 98% (active) | 10% | 4% | 99% (active) | inactive | inactive | inactive | inactive |
| CN(C)CCOc1cc(NC(=O)Nc2cccc3c(-c4ccncc4)cccc23)ccc1I | 28% | 20% | 0% | 100% (active) | inactive | inactive | inactive | inactive |
| CN1CCCC(OC(=O)c2ccccc2)C1 (stereo not given) | -2% | 4% | -5% | 100% (active) | inactive | inactive | inactive | inactive |
| Cc1ccccc1CNc1ccc2nc(N)nc(N)c2c1 | 90% (active) | 59% (active) | -3% | 101% (active) | inactive | inactive | inactive | inactive |
| CC1(C)N=C(N)N=C(N)N1OCCCOc1cc(Cl)c(Cl)cc1Cl | 95% (active) | 60% (active) | -1% | 95% (active) | inactive | inactive | inactive | inactive |
| C=CCN1C(=O)C(C(C)=O)=C(O)C1c1ccccc1 (stereo not given) | 97% (active) | 41% | -4% | 93% (active) | inactive | inactive | inactive | inactive |
| CN(c1ccc(NC(=O)Nc2cc(C(C)(C)C)on2)cc1)c1ccnc(NCCOC(=O)Nc2cc(C(C)(C)C)on2)n1 | 54% (active) | 59% (active) | 4% | 102% (active) | inactive | inactive | inactive | inactive |
| Cc1cccc2[nH]c(-c3cccc(-c4cccc(CNCC5CCCO5)c4)c3)nc12 (stereo not given) | 99% (active) | 26% | -3% | 101% (active) | inactive | inactive | inactive | inactive |
| Cc1[nH]nc2ccc(-c3cc(OC[C@@H](N)Cc4ccccc4)cnc3-c3ccc(OCc4cccc(F)c4)cc3)cc12 | 59% (active) | 97% (active) | -5% | 98% (active) | inactive | inactive | inactive | inactive |
| COc1ccc(Cl)cc1NC(=O)Nc1ccnc2ccccc12 | 44% | 13% | -6% | 101% (active) | inactive | inactive | inactive | inactive |
| CCc1ccc(NC(=O)N(CCCN2CCN(C)CC2)Cc2csc(-c3ccc(CNCc4ccccc4)cc3)n2)cc1 | 80% (active) | 17% | -1% | 99% (active) | inactive | inactive | inactive | inactive |
| CCCc1cc(=O)[nH]c(-n2nc(C)cc2NC(=O)CC(c2ccccc2)c2ccccc2)n1 | 88% (active) | 39% | 4% | 97% (active) | inactive | inactive | inactive | inactive |
| O=C(NC1CCN(Cc2ccc3c(c2)OCCO3)CC1)c1ccc(-c2cccc(Cl)c2)s1 | 9% | 46% | -5% | 93% (active) | inactive | inactive | inactive | inactive |
| COc1ccccc1CCNc1nc(C)cc(N[C@@H](CC(C)C)C(=O)NCCc2ccccc2)n1 | 81% (active) | 12% | -2% | 97% (active) | inactive | inactive | inactive | inactive |
| Cc1cc(C(=O)Nc2ccc3c(c2)CCN3C2CCN(Cc3ccc(F)cc3Cl)C2)no1 (stereo not given) | 96% (active) | 7% | 1% | 95% (active) | inactive | inactive | inactive | inactive |
| Cc1cc(N[C@@H](Cc2ccccc2)C(=O)NCCOc2ccccc2)nc(NCc2ccccc2C)n1 | 80% (active) | 32% | -3% | 100% (active) | inactive | inactive | inactive | inactive |
| c1ccc2c(c1)CN(Cc1ccsc1)CC1(CCN(Cc3c[nH]c4cnccc34)CC1)O2 | 75% (active) | 38% | -2% | 87% (active) | inactive | inactive | inactive | inactive |
| CC1CCCCC1N(C)C1CCN(CCCNC(=O)C=Cc2cccc(C(F)(F)F)c2)CC1 (stereo not given) | 17% | 47% | -2% | 100% (active) | inactive | inactive | inactive | inactive |
| NC1=NC(Cc2ccccc2)N(c2ccc(Cl)cc2)C(N)=N1 (stereo not given) | 4% | 21% | -2% | 93% (active) | inactive | inactive | inactive | inactive |

| SMILES | growth inhibition [1] | inhibition [2] | inhibition [3] | growth inhibition [4] | outcome [5] | outcome [6] | outcome [7] | outcome [8] |
| --- | --- | --- | --- | --- | --- | --- | --- | --- |
| COc1ccc2ncc(F)c(NC(=O)C3CCC(NCc4cc5cc(F)cc(F)c5[nH]4)CC3)c2n1 (stereo not given) | 15% | 18% | 2% | 95% (active) | inactive | inactive | inactive | inactive |
| O=C(Nc1nc(-c2cc(F)ccc2F)cs1)c1cncc(Br)c1 | 3% | 16% | -4% | 85% (active) | inactive | inactive | inactive | inactive |
| O=C(/C=C/c1ccc(Cl)c(Cl)c1)NCCCCCN1CCCC(c2c[nH]c3ccccc23)C1 (stereo not given) | 22% | 25% | 2% | 99% (active) | inactive | inactive | inactive | inactive |
| O=C(CCC1CCCCC1=O)c1ccccc1 (stereo not given) | 3% | 0% | -4% | 91% (active) | inactive | inactive | inactive | inactive |
| Cc1cccc2[nH]c(-c3ccc(-c4cccc(CNCc5ccc(CN)cc5)c4)s3)nc12 | 48% | 11% | -2% | 99% (active) | inactive | inactive | inactive | inactive |
| CN1CCN(CCc2ccc(N=Cc3c(=O)[nH]c4ccc5[nH]cccc5c34)cc2)CC1 | 98% (active) | 51% (active) | 6% | 102% (active) | inactive | inactive | inactive | inactive |
| NCCNc1ccc([N+](=O)[O-])cc1C(=O)Nc1cccc(Cl)c1 | 7% | 23% | 4% | 85% (active) | inactive | inactive | inactive | inactive |
| CN1CCN(CC(=O)Nc2cccc(-c3cccc(-c4nc5ccccc5[nH]4)c3)c2)CC1 | 27% | 11% | 3% | 90% (active) | inactive | inactive | inactive | inactive |
| NC1CCCN(Cc2ccc(-c3cccc(-c4nc5ccccc5[nH]4)c3)cc2)C1 (stereo not given) | 26% | 26% | 2% | 95% (active) | inactive | inactive | inactive | inactive |
| Cc1cc(NCCC(=O)NCc2cccc(F)c2)nc(Nc2ccccc2)n1 | 15% | -4% | -3% | 94% (active) | inactive | inactive | inactive | inactive |
| COc1ccccc1CCNC(=O)c1cnc(N2CCN(c3ccncc3)CC2)c(Cl)c1 | 54% (active) | 30% | 4% | 98% (active) | inactive | inactive | inactive | inactive |
| Cc1ccc(C(=O)Cn2nc(-c3ccc(C)c(S(=O)(=O)N4CCCCC4)c3)ccc2=O)cc1 | 76% (active) | 6% | -5% | 99% (active) | inactive | inactive | inactive | inactive |
| Cc1noc(-c2ccc3c(c2)CCN(CCC2CCC(NC(=O)c4cc5ccccc5[nH]4)CC2)CC3)n1 (stereo not given) | 41% | 21% | -7% | 99% (active) | inactive | inactive | inactive | inactive |
| O=C(CCc1cnc[nH]1)Nc1ccc(-c2cccc(-c3nc4ccccc4[nH]3)c2)cc1 | 42% | 12% | 4% | 101% (active) | inactive | inactive | inactive | inactive |
| Cn1c(-c2ccccc2)cc2c3c(=O)cc(C(F)(F)F)[nH]c3ccc21 | 49% | 21% | -1% | 95% (active) | inactive | inactive | inactive | inactive |
| CN1CCc2ccc(NC(=O)Nc3cccc(C(=O)c4ccccc4)c3)cc2C1 | 16% | 11% | -1% | 83% (active) | inactive | inactive | inactive | inactive |
| Nc1ncnc2c1ncn2C(CO)Cc1ccc(O)cc1 (stereo not given) | 0% | -5% | -2% | 93% (active) | inactive | inactive | inactive | inactive |
| NC(N)=Nc1nc(-c2cccc(NCCCCCCCCON3C(N)=NC(N)=NC34CCCCC4)c2)cs1 | 42% | 3% | -2% | 97% (active) | inactive | inactive | inactive | inactive |
| CN(C)CCNc1ncnc2c1[nH]c1ccc(Br)cc12 | 7% | 2% | -2% | 100% (active) | inactive | inactive | inactive | inactive |
| O=C(c1c(-c2[nH]c3ccccc3c2C(=O)C(F)(F)F)[nH]c2ccccc12)C(F)(F)F | 99% (active) | 18% | 3% | 97% (active) | inactive | inactive | inactive | inactive |
